Source: PubChem BioAssay (Broad Institute)
PGC1a acetyl inh = modulators of PGC1a acetylation | hit rate 0.17% among 350,000 | inhibition, % at 15.6 µM | U2OS PGC1a acetylation, AlphaScreen anti-acetyl-lysine; with virally co-expressed GCN5 acetyltransferase;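 active means every replicate shows inhibition of at least 40%; inconclusive means mean inhibition at least 40% but some replicate below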;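 further: 0% = neutral control wells and 100% = positive control wells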
INS-1E GSIS act = primary screen for activators of insulin secretion dependent on glucose, INS-1E cells, GLuc reporter luminescence. INS-1E GLuc reporter insulin secretion, 2-3 h. hit rate 0.61% among 370,000. activation, % at 16.6 µM;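 active means lowest replicate activation of at least 40%, so every replicate reaches that level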;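 further: 0% = median of neutral control wells and 100% = median of IBMX positive control wells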
ERAP1 inh = ERAP1 (human) enzyme inhibition | Q9NZ08 | hit rate 0.15% among 340,000 | recombinant ERAP1, Leu-AMC fluorescence, 60 min | inhibition, % at 10.7 µM;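 active means mean replicate inhibition of at least 30%, or all replicates individually reaching that 30% level; inactive means mean below 30% and not every replicate reaching it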;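 further: 0% = neutral control wells and 100% = L-leucinethiol positive control wells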
RAD52 inh = blocks human RAD52 DNA annealing. AID 651710. P43351. inhibition, % at 18.7 µM. recombinant RAD52 DNA annealing, FRET fluorescence. hit rate 0.46% among 360,000;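 active means every replicate showing at least 50% inhibition; inconclusive means mean inhibition at least 50% but not in every replicate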
RAD54 inh = RAD54 (human) branch migration inhibition. Q92698. AID 602329. hit rate 0.14% among 360,000. RAD54 Holliday junction branch migration, FAM/BHQ fluorescence. inhibition, % at 10.4 µM;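 active means mean normalized replicate activity at least 40 and at least half of replicates scoring 40 or more; inconclusive means only one of the two criteria met; inactive means mean below 40 and under half of replicates reaching 40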;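 further: 0% = median of neutral control wells and 100% = median of positive control wells; inhibitors cause a drop in the FAM fluorescence signal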
MLL AF4-AF9 inh = MLL-AF4/AF9 protein interaction inhibition. AlphaScreen, biotin-AF4 peptide binding to FLAG-AF9. inhibition, % at 10 µM. hit rate 0.47% among 350,000. AID 651704;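 active means every replicate reaching a set inhibition limit, whatever the replicate mean, cut at about 25% in these data; inconclusive means mean inhibition reaches that limit but some replicates miss it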;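 further: 0% = plate neutral control median and 100% = total signal loss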
Target sequence (P42568 whole entry, looked up): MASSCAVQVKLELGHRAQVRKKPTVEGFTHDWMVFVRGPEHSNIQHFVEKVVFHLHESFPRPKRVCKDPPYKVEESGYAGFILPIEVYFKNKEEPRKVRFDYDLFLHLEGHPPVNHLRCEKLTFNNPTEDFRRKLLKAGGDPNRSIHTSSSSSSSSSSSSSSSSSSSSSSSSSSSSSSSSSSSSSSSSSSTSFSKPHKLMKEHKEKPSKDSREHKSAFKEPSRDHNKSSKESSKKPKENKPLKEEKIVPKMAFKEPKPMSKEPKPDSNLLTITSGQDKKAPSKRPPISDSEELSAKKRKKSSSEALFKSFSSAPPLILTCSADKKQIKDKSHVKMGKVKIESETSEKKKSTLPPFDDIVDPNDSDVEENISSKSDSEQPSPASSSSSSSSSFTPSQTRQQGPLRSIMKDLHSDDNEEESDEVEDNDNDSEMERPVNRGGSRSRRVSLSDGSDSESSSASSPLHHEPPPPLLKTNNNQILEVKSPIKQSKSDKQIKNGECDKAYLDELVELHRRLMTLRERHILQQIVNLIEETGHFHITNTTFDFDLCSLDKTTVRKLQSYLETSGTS
Active calls of the source: *; i = inactive; ? = inconclusive; · = no result shown. An excerpt weighted towards active compounds, which were near 1.4% of everything screened.

SMILES	PGC1a acetyl inh	INS-1E GSIS act	ERAP1 inh	RAD52 inh	RAD54 inh	MLL AF4-AF9 inh
Cc1ccccc1OCCNc1cc(N2CC(C)NC(C)C2)ccc1[N+](=O)[O-] (stereo not drawn)	-24.1	41.6*	6.2	39.9	12.6	38.0*
COc1ccccc1S(=O)(=O)Nc1ccc2c(c1)C(=O)N(C)C[C@@H](OC)[C@H](C)CN[C@@H](C)CO2	5.0	10.3	·	-7.4	9.4	-2.7
COc1ccc(C#Cc2ccc([C@H]3[C@@H](CO)N4CCCCN(Cc5ccccc5F)C[C@H]34)cc2)cc1	-21.1	-2.7	-1.5	-23.4	12.4	29.1*
COc1ccc(CCNCc2ccccc2N2CCCC2)cc1	·	10.0	-3.3	-9.5	-22.7	0.9
CCn1nc(C)c(NC(=O)c2cnn3c(C(F)F)cc(-c4ccccc4)nc23)c1C	·	54.9*	5.0	-3.3	·	-1.6
COc1ccc2c3c([nH]c2c1)[C@H](CO)N(C(=O)Nc1c(C)noc1C)CC31CCN(CC2CCCCC2)CC1	-6.5	16.6	·	·	·	11.5
COc1ccc(/C=N/NC(=S)NCCc2ccccc2)cc1	4.5	6.0	0.4	-9.6	7.2	0.1
CN1CCCCN2[C@H](CO)[C@H](c3ccc(C#Cc4ccccc4F)cc3)[C@H]2C1	-9.1	-0.3	3.0	69.1*	16.6	16.2
CCCC(=O)c1c(NCCO)cc(C)oc1=O	·	14.1	1.1	-5.7	·	-8.7
Cc1cccn2c(=O)c3cc(C(=O)NCc4cccnc4)c(=N)n(CC4CCCO4)c3nc12 (stereo not drawn)	·	-0.9	86.3*	-0.4	38.5	1.2
CC1(C)CC[C@]2(C(=O)O[C@@H]3O[C@H](CO)[C@@H](O)[C@H](O)[C@H]3O)CC[C@]3(C)C(=CCC4[C@@]5(C)CC[C@H](O[C@@H]6O[C@H](C(=O)O)[C@@H](O[C@H]7OC[C@@H](O)[C@@H](O)[C@@H]7O)[C@H](O)[C@H]6O)C(C)(C)C5CC[C@]43C)[C@@H]2C1 (stereo partly drawn)	·	-5.1	·	-6.5	-7.2	0.6
O=C(C[C@@H]1C=C[C@@H](NC(=O)CN2CCOCC2)[C@H](CO)O1)NC1CCC1	6.3	17.8	-0.8	3.4	-3.9	-1.0
COc1ccccc1CNC(=O)C[C@H]1CC[C@@H]2[C@H](COc3ccc(NC(=O)Nc4ccc(F)c(F)c4)cc3C(=O)N2C)O1	5.7	-21.7	·	8.4	-0.3	-2.5
Cc1cc(C)cc(NCc2cc(=O)oc3cc(-c4ccccc4)c(O)cc23)c1	-0.5	-17.4	·	·	6.0	·
CCOc1ccc(S(=O)(=O)N(C)c2ccc(OCC(=O)N3c4ccc(C)cc4C4CN(C)CCC43)cc2)cc1 (stereo not drawn)	75.1*	-28.0	1.8	-11.7	6.8	15.5
C[C@H]1CN([C@@H](C)CO)C(=O)Cc2cc(N(C)C)ccc2O[C@@H]1CN(C)Cc1ccccc1	-2.7	·	1.0	4.1	2.5	1.0
Cc1cccn2c(=O)c3cc(C(=O)NCc4ccco4)c(=N)n(CCOCCO)c3nc12	2.5	·	·	·	73.3*	·
COc1ccc(C#Cc2ccc([C@@H]3[C@H](CO)N4CCCCN(C)C[C@@H]34)cc2)cc1	-37.2	-8.1	-0.5	63.3*	8.8	7.6
CCCC#Cc1cnc2c(c1)C(=O)N([C@H](C)CO)C[C@@H](C)[C@H](CN(C)C(=O)Nc1ccccc1OC)O2	-15.5	-16.9	6.5	5.0	-1.5	2.2
Nc1nc(NCc2ccccc2)nc(NCc2ccccc2)c1[N+](=O)[O-]	3.1	46.2*	·	·	-3.6	·
CC(=O)NC(CCc1ccc(Cl)c(Cl)c1)c1cccc(O)c(=O)c1 (stereo not drawn)	·	·	-0.2	-29.6	0.8	30.4*
COc1cccc(-c2ccc3c(c2)[C@@H]2[C@@H](CCN2C(=O)NC2CCCC2)[C@H](CO)N3C)c1	-10.5	-0.1	8.6	2.7	-1.1	26.5*
Cn1cc([N+](=O)[O-])c(C(=O)Nc2nc(-c3ccc(Cl)cc3)cs2)n1	62.9*	·	·	·	3.4	·
Cn1cc(CN2CCC(C(=O)NC(c3ccc(-c4ccccc4)cc3)c3cnccn3)CC2)c2ccccc21 (stereo not drawn)	10.7	-13.5	-7.5	8.9	-0.4	26.4*
CCCCc1cc(=O)oc2c(CN3CCN(C)CC3)c(O)ccc12	·	17.0	23.4	1.7	4.0	-6.0
SMILES	PGC1a acetyl inh	INS-1E GSIS act	ERAP1 inh	RAD52 inh	RAD54 inh	MLL AF4-AF9 inh
COc1ccc(C(=O)NCc2nnc(SCC(=O)NC3CCCCC3)n2C)cc1	·	13.1	30.0*	-5.3	-11.0	0.4
COc1cc(/C=C/C(=O)OCC(=O)NCc2cccs2)ccc1OC(F)F	·	45.8*	·	·	·	·
CNc1nc(N)c([N+](=O)[O-])c(NCc2ccccc2)n1	·	7.8	4.0	-20.2	2.9	2.7
Cc1[nH]ccc(=O)c1Cc1c(Cl)cccc1Cl	·	8.0	-1.3	-5.8	2.2	-0.5
N#Cc1ccc(NC(=O)Cn2c3[n+](c4ccc(C(F)(F)F)cc42)CCCCC3)cc1	·	6.6	63.5*	-13.0	·	0.2
COc1ccc(CN(C)C[C@@H]2Oc3ccc(NS(=O)(=O)c4cccs4)cc3CC(=O)N([C@@H](C)CO)C[C@H]2C)cc1	-5.0	15.3	1.4	4.9	·	2.2
O=C(Nc1ccc(F)cc1)N1CCCCN2[C@H](CO)[C@@H](c3ccc(-c4ccccc4F)cc3)[C@@H]2C1	-33.5	·	-0.8	48.7	4.6	-5.8
Cc1cccc(Oc2nccc(C(F)(F)F)c2C(=O)Nc2ccc(F)cc2F)c1	84.9*	-1.2	·	-7.0	·	-1.1
COCC(=O)N(C)C[C@@H]1Oc2ncc(-c3cccc(OC)c3)cc2C(=O)N([C@H](C)CO)C[C@H]1C	-2.3	8.5	2.0	-8.2	9.9	-2.5
COc1ccc(CCNS(=O)(=O)c2cccc(C)c2)cc1OC	5.9	89.8*	·	·	8.6	·
CCN1CCN(S(=O)(=O)c2ccc(Cl)c(C(=O)N(C)C3CCCCC3)c2)CC1	6.0	·	14.5	-133.6	12.7	25.7*
CCCc1cc(=O)oc2c(CN3CCN(C)CC3)c(O)c(Cl)cc12	7.0	-5.0	·	·	5.2	·
OCCCNc1nc(-c2ccccc2)c2cc(Br)ccc2n1	·	54.9*	-13.7	-10.7	-2.4	-1.8
C[C@@H]1CCCCO[C@@H](CN(C)C)[C@H](C)CN([C@H](C)CO)C(=O)c2cc(NC(=O)CCC(F)(F)F)ccc2O1	-27.3	-8.5	2.9	-9.4	-4.5	-1.9
CC(C)NC(=O)Nc1ccc2c(c1)CC(=O)N(C)C[C@H](C)[C@@H](CN(C)S(C)(=O)=O)O2	·	5.4	·	·	·	·
COc1ccc(C2=NN(C(C)=O)C(c3cccs3)C2)cc1OC (stereo not drawn)	-6.9	75.6*	2.4	1.7	-1.8	-0.9
COCC(=O)N1[C@@H](CO)[C@@H](c2ccccc2)C12CN(Cc1cccc(OC)c1)C2	·	2.6	·	·	·	·
COc1ccc(Cl)cc1C(=O)Nc1cccc(-c2ccc3nncn3n2)c1	2.2	43.0*	2.8	-14.6	·	0.8
Cn1c(SCC(=O)NC2CCCc3ccccc32)nnc1C1CC1 (stereo not drawn)	4.4	81.7*	-3.7	-10.3	13.8	-0.3
O=C(C1CCCCC1)N1CC2(C1)[C@H](c1ccccc1)[C@@H](CO)N2Cc1ccccc1F	-11.2	-18.3	-7.2	-14.7	·	-17.1
CC(C)Nc1nc(NC(C)(C)C)nc(Oc2ccc(=O)n(C)n2)n1	6.6	40.6*	-1.4	-8.5	5.1	4.3
COc1cc2sc3cc(NCc4ccc(C)o4)ccc3c(=O)c2cc1OC	-33.7	7.1	-11.3	11.8	11.3	2.9
